The supplement of paper PMC9262897, “Low-cost anti-mycobacterial drug discovery using engineered E. coli” (Nature Communications, 2022)
Structures can show the parent of a compound that is named as a salt. ± gives the standard deviation of the averaged measurements.

What was measured:
Assay in all cases: growth (OD600 after 10 h); higher = more growth (less inhibition)
[1] = system: E. coli TESEC Alr+ wild-type control; details: compound 0.1 mM; raw OD600 reference: median of DMSO wells 0.241, cell-free background 0.041
Protocol: (§1)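 TESEC Mtb Alr E. coli, or the Alr+ wild-type control, in 384-well plates with Prestwick library compounds at 0.1 mM and 1% DMSO, across arabinose induction levels of 1E3 to 1E7 nM. Growth is read as OD600 after 10 h at 37 °C in triplicate biological replicates.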

E. coli TESEC Mtb Alr [2] = details: compound 0.1 mM
Protocol: as §1

E. coli TESEC Mtb Asd = details: compound 0.1 mM
Protocol: (§2)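 TESEC E. coli strains in which the native enzyme is deleted and replaced by arabinose-inducible Mtb Asd, DapB, CysH or TrpD, each grown in its selective medium. Strains were screened against the Prestwick library at 0.1 mM and 1% DMSO in 384-well format at low and high arabinose induction. Growth is read as OD600 after 10 h in triplicate.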

E. coli TESEC Mtb DapB = details: compound 0.1 mM
Protocol: as §2

[3] = system: E. coli TESEC Alr+ wild-type control; details: compound 0.1 mM; raw OD600 reference: median of DMSO wells 0.49, cell-free background 0.052
Protocol: (§3)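 TESEC Mtb Alr E. coli (ΔaraC ΔtolC ΔentC Δalr ΔdadX, arabinose-inducible Mtb Alr) or the Alr+ wild-type control strain, grown in defined M9-fructose medium without D-alanine in 96-well plates with Prestwick library compounds at 0.1 mM and 1% DMSO. Low Alr induction is 0.1 µM arabinose and high induction is 10 mM arabinose.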

E. coli TESEC Mtb Alr [4] = details: compound 0.1 mM; remark: listed apart in the source
Protocol: as §3

[5] = arabinose 1000 nM, raw OD600 reference: median of DMSO wells 0.294, cell-free background 0.041
[6] = arabinose 10000 nM, raw OD600 reference: median of DMSO wells 0.264, cell-free background 0.041
[7] = arabinose 100000 nM, raw OD600 reference: median of DMSO wells 0.201, cell-free background 0.041
[8] = arabinose 1000000 nM, raw OD600 reference: median of DMSO wells 0.193, cell-free background 0.041
[9] = arabinose 10000000 nM, raw OD600 reference: median of DMSO wells 0.146, cell-free background 0.041
[10] = arabinose induction (level): High, raw OD600 reference: median of DMSO wells 0.331, cell-free background 0.041
[11] = arabinose induction (level): Low, raw OD600 reference: median of DMSO wells 0.417, cell-free background 0.041
[12] = arabinose induction (level): High, raw OD600 reference: median of DMSO wells […], cell-free background 0.041
[13] = arabinose induction (level): Low, raw OD600 reference: median of DMSO wells 0.227, cell-free background 0.041
[14] = arabinose 100 nM, raw OD600 reference: median of DMSO wells 0.413, cell-free background 0.052
[15] = arabinose 10000000 nM, raw OD600 reference: median of DMSO wells […], cell-free background 0.052

SMILES	growth [1]	growth (E. coli TESEC Mtb Alr [2]; [5])	growth (E. coli TESEC Mtb Alr [2]; [6])	growth (E. coli TESEC Mtb Alr [2]; [7])	growth (E. coli TESEC Mtb Alr [2]; [8])	growth (E. coli TESEC Mtb Alr [2]; [9])	growth (E. coli TESEC Mtb Asd; [10])	growth (E. coli TESEC Mtb Asd; [11])	growth (E. coli TESEC Mtb DapB; [12])	growth (E. coli TESEC Mtb DapB; [13])	growth [3]	growth (E. coli TESEC Mtb Alr [4]; [14])	growth (E. coli TESEC Mtb Alr [4]; [15])
O=C(c1ccccc1)c1ccc2n1CCC2C(=O)O (stereo not drawn) [Ketorolac tromethamine]	0.222 ± 0.0085	0.262 ± 0.015	0.253 ± 0.013	0.181 ± 0.01	0.195 ± 0.0049	0.137 ± 0.0035	0.381 ± 0.035	0.331 ± 0.036	0.194 ± 0.02	0.216 ± 0.049	0.531 ± 0.076	0.384 ± 0.016	0.326 ± 0.0097
CCOC(=O)[C@H](CCc1ccccc1)N[C@H]1CCc2ccccc2N(CC(=O)O)C1=O [Benazepril HCl]	0.245 ± 0.011	0.044 ± 0.0065	0.0504 ± 0.011	0.253 ± 0.023	0.173 ± 0.0047	0.1615 ± 0.0012	0.293 ± 0.042	0.36 ± 0.066	0.198 ± 0.0085	0.24 ± 0.038	0.559 ± 0.042	0.0476 ± 0.0029	0.331 ± 0.015
Cc1c(Cl)cccc1Nc1ncccc1C(=O)O [Clonixin Lysinate]	0.181 ± 0.0096	0.207 ± 0.0063	0.155 ± 0.0017	0.173 ± 0.0047	0.0952 ± 0.0017	0.15 ± 0.0047	0.19 ± 0.011	0.17 ± 0.0079	0.175 ± 0.019	0.207 ± 0.035	0.334 ± 0.0083	0.283 ± 0.023	0.173 ± 0.026
CCCCN(CCCC)CCCOC(=O)c1ccc(N)cc1 [Butacaine]	0.2003 ± 0.0014	0.284 ± 0.019	0.275 ± 0.01	0.181 ± 0.013	0.189 ± 0.0068	0.14 ± 0.0032	0.275 ± 0.029	0.445 ± 0.06	0.182 ± 0.0067	0.208 ± 0.016	0.474 ± 0.038	0.408 ± 0.013	0.337 ± 0.019
CNCCCC1c2ccccc2C=Cc2ccccc21 [Protriptyline hydrochloride]	0.177 ± 0.013	0.219 ± 0.0041	0.256 ± 0.018	0.157 ± 0.0029	0.12 ± 0.0051	0.137 ± 0.0036	0.153 ± 0.0035	0.263 ± 0.058	0.164 ± 0.039	0.21 ± 0.011	0.558 ± 0.023	0.402 ± 0.013	0.313 ± 0.018
CCN1CCN(c2cc3c(cc2F)c(=O)c(C(=O)O)cn3C2CC2)CC1 [Enrofloxacin]	0.04133 ± 0.00021	0.0446 ± 0.0089	0.0393 ± 0.00035	0.0406 ± 0.0012	0.0391 ± 0.0002	0.0419 ± 0.0033	0.0465 ± 0.0016	0.0466 ± 0.0016	0.0496 ± 0.00083	0.0487 ± 0.0006	0.0543 ± 0.0025	0.05387 ± 0.00035	0.0522 ± 0.001
COc1c(N2C[C@@H]3CCCN[C@@H]3C2)c(F)cc2c(=O)c(C(=O)O)cn(C3CC3)c12 [Moxifloxacin]	0.04227 ± 0.00025	0.04077 ± 0.00035	0.0401 ± 0.0003	0.0415 ± 0.0005	0.04013 ± 0.00012	0.0446 ± 0.0054	0.0511 ± 0.0029	0.052 ± 0.0016	0.04903 ± 0.00038	0.04933 ± 0.00035	0.0539 ± 0.0014	0.05287 ± 0.00031	0.0516 ± 0.0013
CCOC(=O)C1=C(COCCN)NC(C)=C(C(=O)OC)C1c1ccccc1Cl (stereo not drawn) [Amlodipine]	0.231 ± 0.0038	0.2004 ± 0.0019	0.23 ± 0.022	0.179 ± 0.0029	0.0929 ± 0.0035	0.104 ± 0.0021	0.132 ± 0.0075	0.136 ± 0.0072	0.155 ± 0.077	0.205 ± 0.017	0.566 ± 0.028	0.398 ± 0.0055	0.282 ± 0.011
CC(Cc1cccc(C(F)(F)F)c1)NCCOC(=O)c1ccccc1 (stereo not drawn) [Benfluorex]	0.174 ± 0.0053	0.15 ± 0.094	0.163 ± 0.0039	0.209 ± 0.0022	0.0479 ± 0.0001	0.0634 ± 0.0014	0.163 ± 0.014	0.153 ± 0.0072	0.149 ± 0.0064	0.1621 ± 0.00032	0.405 ± 0.013	0.411 ± 0.01	0.0607 ± 0.0052
CC(=O)OCC1=C(C(=O)O)N2C(=O)[C@@H](NC(=O)Cc3cccs3)[C@H]2SC1 [Cephalothin sodium salt]	0.305 ± 0.0066	0.334 ± 0.017	0.209 ± 0.0072	0.283 ± 0.03	0.172 ± 0.0079	0.174 ± 0.0022	0.421 ± 0.021	0.421 ± 0.058	0.206 ± 0.013	0.258 ± 0.0063	0.447 ± 0.04	0.332 ± 0.027	0.35 ± 0.015
Cn1cnc2c1c(=O)[nH]c(=O)n2C [Theobromine]	0.255 ± 0.0061	0.313 ± 0.018	0.289 ± 0.015	0.218 ± 0.02	0.189 ± 0.0034	0.155 ± 0.011	0.483 ± 0.0089	0.454 ± 0.03	0.206 ± 0.008	0.249 ± 0.036	0.461 ± 0.015	0.404 ± 0.014	0.365 ± 0.022
OCCN1CCN(CCCN2c3ccccc3Sc3ccc(C(F)(F)F)cc32)CC1 [Fluphenazine dihydrochloride]	0.0421 ± 0.0038	0.041 ± 0.0026	0.0391	0.03987 ± 0.00021	0.03867 ± 0.00012	0.0405 ± 0.00052	0.0496 ± 0.00091	0.0515 ± 0.0021	0.0483 ± 0.00055	0.15 ± 0.1	0.04827 ± 0.00025	0.286 ± 0.21	0.0529 ± 0.00081
CN1C(=O)CC(c2ccccc2)C1=O (stereo not drawn) [Phensuximide]	0.244 ± 0.0072	0.299 ± 0.0059	0.281 ± 0.0045	0.183 ± 0.022	0.231 ± 0.02	0.138 ± 0.011	0.338 ± 0.022	0.401 ± 0.035	0.174 ± 0.0062	0.219 ± 0.015	0.544 ± 0.076	0.431 ± 0.015	0.357 ± 0.0052
CCC1=C(C)CN(C(=O)NCCc2ccc(S(=O)(=O)NC(=O)N[C@H]3CC[C@H](C)CC3)cc2)C1=O [Glimepiride]	0.247 ± 0.0069	0.299 ± 0.011	0.239 ± 0.0027	0.161 ± 0.0087	0.182 ± 0.004	0.155 ± 0.0053	0.338 ± 0.064	0.439 ± 0.052	0.21 ± 0.012	0.221 ± 0.018	0.434 ± 0.034	0.411 ± 0.0056	0.193 ± 0.014
Cc1c(OCC(F)(F)F)ccnc1C[S+]([O-])c1nc2ccccc2[nH]1 (stereo not drawn) [Lansoprazole]	0.131 ± 0.0017	0.164 ± 0.0045	0.242 ± 0.01	0.132 ± 0.0025	0.094 ± 0.0041	0.14 ± 0.0041	0.236 ± 0.024	0.191 ± 0.0085	0.175 ± 0.0097	0.203 ± 0.02	0.377 ± 0.011	0.363 ± 0.035	0.163 ± 0.025
CCN(CC)CCOC(=O)C(Cc1cccc2ccccc12)CC1CCCO1 (stereo not drawn) [Nafronyl oxalate]	0.15 ± 0.0052	0.219 ± 0.0043	0.255 ± 0.014	0.157 ± 0.0057	0.0991 ± 0.0023	0.151 ± 0.0053	0.127 ± 0.0055	0.309 ± 0.11	0.184 ± 0.019	0.174 ± 0.008	0.464 ± 0.015	0.407 ± 0.0062	0.293 ± 0.015
